Measurements published in the supplement of paper PMC11732987, “Enantioselective OTUD7B fragment discovery through chemoproteomics screening and high-throughput optimisation” (Communications Chemistry, 2025).

Legend:
Test in all cases: log2 ratio of Biotin-Ahx-Ub-VS probe labelling (fragment/DMSO); higher = less target engagement (more negative = stronger competition), active = hit call of the paper (q ≤ 0.05, log2 ratio ≤ -1)
Settings in all cases: compound concentration: 200 uM; treatment time: 3 h
USP42 = molecular target: T1, USP42 (UniProt Q9H9J4)
T1 sequence (whole entry): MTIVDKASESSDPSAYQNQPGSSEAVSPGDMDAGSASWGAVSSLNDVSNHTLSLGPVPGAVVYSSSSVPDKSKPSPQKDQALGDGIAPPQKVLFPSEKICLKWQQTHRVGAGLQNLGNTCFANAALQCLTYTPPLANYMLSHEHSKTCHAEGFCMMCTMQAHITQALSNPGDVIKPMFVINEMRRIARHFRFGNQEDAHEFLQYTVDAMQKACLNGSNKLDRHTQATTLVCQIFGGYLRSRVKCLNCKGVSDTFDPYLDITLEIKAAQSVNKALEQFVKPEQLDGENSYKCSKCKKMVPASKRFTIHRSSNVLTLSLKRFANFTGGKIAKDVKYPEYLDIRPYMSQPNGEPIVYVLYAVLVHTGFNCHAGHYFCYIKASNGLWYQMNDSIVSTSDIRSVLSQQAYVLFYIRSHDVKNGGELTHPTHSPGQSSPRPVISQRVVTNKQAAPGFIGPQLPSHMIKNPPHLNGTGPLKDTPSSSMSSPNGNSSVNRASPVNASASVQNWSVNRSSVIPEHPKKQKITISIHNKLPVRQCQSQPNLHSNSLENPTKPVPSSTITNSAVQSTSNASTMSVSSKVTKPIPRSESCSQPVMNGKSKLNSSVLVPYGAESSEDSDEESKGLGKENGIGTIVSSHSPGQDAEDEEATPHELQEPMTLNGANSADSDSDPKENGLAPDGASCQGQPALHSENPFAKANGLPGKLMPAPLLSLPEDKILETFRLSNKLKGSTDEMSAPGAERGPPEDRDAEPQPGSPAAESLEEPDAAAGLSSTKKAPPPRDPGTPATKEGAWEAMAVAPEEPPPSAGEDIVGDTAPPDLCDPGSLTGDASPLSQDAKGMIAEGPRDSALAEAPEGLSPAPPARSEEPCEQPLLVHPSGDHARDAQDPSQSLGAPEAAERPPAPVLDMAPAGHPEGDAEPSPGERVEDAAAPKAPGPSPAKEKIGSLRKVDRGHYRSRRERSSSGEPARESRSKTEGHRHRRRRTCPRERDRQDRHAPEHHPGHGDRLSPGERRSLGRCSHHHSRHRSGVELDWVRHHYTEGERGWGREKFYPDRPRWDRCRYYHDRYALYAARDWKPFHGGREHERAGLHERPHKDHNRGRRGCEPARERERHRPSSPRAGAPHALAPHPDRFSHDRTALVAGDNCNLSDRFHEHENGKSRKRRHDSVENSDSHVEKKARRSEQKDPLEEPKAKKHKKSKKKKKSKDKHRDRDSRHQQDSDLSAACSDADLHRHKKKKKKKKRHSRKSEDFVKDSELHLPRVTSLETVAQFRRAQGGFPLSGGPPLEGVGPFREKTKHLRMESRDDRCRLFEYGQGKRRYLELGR
Method in brief: (§1)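 HEK293T lysate, 495 µg per sample in Tris/CHAPS/IGEPAL buffer with protease inhibitors, was treated in triplicate with fragment at 200 µM or vehicle for 3 h and then with Biotin-Ahx-Ub-VS at 0.5 µM final for 1 h. Labelled DUBs were NeutrAvidin-enriched, digested with LysC and trypsin, and run by diaPASEF LC-MS/MS. Spectronaut label-free quantities were global-median-normalised, and values are average log2 fragment/vehicle ratios by unpaired t-test on proteins with ≥2 unique peptides.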

USP46 = USP46 (UniProt P62068)
Method in brief: as §1

USP47 = molecular target: T2, USP47 (UniProt Q96K76)
T2 sequence (whole entry): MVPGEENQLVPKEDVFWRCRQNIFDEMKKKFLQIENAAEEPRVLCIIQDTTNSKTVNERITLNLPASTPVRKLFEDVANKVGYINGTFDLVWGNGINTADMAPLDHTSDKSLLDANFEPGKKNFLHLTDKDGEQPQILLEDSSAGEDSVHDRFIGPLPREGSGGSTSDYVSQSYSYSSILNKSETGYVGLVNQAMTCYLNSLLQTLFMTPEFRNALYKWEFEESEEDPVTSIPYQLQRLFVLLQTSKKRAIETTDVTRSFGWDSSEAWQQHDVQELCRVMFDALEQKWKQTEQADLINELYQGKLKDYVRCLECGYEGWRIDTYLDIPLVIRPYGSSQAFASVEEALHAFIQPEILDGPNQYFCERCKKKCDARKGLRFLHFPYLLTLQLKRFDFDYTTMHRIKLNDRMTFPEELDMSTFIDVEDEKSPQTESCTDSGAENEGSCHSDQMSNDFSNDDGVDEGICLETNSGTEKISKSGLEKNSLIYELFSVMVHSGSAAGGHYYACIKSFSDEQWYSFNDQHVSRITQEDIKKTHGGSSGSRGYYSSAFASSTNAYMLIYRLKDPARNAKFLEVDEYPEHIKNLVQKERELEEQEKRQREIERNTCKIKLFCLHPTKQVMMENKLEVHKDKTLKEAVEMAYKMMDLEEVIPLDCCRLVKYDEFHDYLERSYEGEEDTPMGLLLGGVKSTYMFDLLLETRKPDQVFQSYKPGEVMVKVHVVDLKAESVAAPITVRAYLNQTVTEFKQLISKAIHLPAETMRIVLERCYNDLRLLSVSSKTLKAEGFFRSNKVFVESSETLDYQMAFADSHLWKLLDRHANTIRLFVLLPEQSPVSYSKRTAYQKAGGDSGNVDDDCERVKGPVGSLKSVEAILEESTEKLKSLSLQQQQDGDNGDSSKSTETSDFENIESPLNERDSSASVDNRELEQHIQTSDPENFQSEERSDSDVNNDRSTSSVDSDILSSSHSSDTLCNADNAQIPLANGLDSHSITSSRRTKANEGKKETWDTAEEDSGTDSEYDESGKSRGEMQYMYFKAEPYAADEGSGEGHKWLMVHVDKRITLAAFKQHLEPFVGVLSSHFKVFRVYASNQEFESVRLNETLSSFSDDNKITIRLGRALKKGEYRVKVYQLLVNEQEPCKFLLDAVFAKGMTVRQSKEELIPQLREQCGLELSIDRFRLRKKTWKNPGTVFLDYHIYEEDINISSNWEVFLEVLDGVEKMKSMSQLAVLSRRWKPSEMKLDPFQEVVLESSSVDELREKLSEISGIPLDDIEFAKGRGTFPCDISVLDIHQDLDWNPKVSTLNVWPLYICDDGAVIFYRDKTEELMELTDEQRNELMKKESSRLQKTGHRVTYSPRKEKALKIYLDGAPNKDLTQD
Method in brief: as §1

USP48 = molecular target: T3, USP48 (UniProt Q86UV5)
T3 sequence (whole entry): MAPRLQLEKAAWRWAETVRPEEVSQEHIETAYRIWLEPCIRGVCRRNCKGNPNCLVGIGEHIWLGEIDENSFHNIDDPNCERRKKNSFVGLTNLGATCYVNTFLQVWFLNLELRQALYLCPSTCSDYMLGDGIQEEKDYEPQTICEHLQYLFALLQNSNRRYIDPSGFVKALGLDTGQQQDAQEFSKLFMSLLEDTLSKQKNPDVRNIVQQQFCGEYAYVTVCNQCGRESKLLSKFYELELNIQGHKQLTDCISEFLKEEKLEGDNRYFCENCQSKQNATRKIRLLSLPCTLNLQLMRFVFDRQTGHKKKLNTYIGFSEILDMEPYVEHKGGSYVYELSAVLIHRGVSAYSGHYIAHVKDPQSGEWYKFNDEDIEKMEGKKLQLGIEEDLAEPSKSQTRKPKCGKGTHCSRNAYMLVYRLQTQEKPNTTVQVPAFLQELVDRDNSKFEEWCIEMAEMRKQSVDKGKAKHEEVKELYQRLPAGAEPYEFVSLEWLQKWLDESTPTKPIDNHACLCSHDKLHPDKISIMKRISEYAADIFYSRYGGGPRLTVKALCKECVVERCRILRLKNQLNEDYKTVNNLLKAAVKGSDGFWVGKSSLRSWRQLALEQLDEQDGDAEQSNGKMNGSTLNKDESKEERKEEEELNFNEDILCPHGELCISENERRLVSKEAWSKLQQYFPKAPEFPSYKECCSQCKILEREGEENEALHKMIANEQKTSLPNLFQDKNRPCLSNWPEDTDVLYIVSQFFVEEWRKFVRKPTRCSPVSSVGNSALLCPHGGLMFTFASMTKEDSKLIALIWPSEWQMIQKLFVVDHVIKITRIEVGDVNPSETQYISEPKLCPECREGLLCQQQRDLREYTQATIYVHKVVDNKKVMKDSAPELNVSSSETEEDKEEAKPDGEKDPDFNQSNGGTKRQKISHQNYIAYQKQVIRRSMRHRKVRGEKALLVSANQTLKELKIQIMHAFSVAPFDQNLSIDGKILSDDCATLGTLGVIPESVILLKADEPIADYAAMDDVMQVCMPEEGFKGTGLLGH
Method in brief: as §1

USP5 = molecular target: T4, USP5 (UniProt P45974)
T4 sequence (whole entry): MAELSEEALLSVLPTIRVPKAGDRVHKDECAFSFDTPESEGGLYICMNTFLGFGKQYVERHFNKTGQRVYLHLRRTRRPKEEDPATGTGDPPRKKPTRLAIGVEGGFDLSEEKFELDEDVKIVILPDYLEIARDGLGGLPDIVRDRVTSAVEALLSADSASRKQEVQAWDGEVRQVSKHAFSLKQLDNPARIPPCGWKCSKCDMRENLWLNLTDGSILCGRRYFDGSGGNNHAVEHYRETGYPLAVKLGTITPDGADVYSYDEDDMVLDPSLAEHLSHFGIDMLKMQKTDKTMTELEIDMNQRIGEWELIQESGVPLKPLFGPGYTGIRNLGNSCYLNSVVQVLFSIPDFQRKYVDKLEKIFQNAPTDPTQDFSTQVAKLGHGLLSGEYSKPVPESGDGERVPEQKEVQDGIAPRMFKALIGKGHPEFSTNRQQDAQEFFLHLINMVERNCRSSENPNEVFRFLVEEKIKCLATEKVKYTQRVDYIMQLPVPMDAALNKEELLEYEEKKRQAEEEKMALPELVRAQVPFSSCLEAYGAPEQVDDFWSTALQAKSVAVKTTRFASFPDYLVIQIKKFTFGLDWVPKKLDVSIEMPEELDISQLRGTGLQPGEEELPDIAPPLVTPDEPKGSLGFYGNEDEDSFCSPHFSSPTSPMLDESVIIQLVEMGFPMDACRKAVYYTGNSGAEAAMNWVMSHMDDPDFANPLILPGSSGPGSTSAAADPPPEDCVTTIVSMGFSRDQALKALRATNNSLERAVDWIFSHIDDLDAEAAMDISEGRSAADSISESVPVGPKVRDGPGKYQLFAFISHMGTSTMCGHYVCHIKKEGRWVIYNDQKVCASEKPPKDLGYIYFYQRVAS
Method in brief: as §1

USP54 = USP54 (UniProt Q70EL1)
Method in brief: as §1

USP7 = USP7 (UniProt Q93009)
Method in brief: as §1

USP8 = molecular target: T5, USP8 (UniProt P40818)
T5 sequence (whole entry): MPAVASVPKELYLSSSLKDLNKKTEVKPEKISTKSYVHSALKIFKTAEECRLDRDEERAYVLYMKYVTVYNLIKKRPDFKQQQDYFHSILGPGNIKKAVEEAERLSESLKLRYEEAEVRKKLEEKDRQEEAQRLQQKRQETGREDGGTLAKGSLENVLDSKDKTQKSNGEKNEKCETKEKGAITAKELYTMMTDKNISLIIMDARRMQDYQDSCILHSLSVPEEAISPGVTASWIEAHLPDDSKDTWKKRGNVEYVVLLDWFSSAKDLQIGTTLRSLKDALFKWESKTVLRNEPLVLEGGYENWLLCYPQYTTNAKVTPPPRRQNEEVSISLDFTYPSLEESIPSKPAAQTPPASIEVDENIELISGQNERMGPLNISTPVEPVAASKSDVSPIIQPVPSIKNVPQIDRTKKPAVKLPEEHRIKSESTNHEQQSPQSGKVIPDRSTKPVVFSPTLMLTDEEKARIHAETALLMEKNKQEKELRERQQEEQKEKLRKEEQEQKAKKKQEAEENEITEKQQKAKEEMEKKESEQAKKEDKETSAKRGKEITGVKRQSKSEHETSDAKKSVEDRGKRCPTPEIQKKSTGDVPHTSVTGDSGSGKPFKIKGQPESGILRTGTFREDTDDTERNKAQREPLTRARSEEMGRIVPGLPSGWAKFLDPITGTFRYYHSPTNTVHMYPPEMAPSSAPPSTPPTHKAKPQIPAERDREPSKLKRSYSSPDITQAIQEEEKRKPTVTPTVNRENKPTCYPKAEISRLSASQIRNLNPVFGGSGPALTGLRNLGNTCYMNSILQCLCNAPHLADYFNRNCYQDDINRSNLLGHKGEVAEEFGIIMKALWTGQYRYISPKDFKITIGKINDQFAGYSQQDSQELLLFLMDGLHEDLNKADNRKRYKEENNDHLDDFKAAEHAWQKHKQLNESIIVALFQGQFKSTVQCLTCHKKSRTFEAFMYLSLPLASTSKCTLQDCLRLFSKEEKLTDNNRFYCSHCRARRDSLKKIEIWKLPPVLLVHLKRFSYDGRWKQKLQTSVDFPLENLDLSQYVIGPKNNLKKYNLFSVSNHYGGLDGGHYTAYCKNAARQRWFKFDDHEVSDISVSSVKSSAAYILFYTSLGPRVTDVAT
Method in brief: as §1

Measured: log2 ratio of Biotin-Ahx-Ub-VS probe labelling

Chain of USP54 (Q70EL1 whole entry): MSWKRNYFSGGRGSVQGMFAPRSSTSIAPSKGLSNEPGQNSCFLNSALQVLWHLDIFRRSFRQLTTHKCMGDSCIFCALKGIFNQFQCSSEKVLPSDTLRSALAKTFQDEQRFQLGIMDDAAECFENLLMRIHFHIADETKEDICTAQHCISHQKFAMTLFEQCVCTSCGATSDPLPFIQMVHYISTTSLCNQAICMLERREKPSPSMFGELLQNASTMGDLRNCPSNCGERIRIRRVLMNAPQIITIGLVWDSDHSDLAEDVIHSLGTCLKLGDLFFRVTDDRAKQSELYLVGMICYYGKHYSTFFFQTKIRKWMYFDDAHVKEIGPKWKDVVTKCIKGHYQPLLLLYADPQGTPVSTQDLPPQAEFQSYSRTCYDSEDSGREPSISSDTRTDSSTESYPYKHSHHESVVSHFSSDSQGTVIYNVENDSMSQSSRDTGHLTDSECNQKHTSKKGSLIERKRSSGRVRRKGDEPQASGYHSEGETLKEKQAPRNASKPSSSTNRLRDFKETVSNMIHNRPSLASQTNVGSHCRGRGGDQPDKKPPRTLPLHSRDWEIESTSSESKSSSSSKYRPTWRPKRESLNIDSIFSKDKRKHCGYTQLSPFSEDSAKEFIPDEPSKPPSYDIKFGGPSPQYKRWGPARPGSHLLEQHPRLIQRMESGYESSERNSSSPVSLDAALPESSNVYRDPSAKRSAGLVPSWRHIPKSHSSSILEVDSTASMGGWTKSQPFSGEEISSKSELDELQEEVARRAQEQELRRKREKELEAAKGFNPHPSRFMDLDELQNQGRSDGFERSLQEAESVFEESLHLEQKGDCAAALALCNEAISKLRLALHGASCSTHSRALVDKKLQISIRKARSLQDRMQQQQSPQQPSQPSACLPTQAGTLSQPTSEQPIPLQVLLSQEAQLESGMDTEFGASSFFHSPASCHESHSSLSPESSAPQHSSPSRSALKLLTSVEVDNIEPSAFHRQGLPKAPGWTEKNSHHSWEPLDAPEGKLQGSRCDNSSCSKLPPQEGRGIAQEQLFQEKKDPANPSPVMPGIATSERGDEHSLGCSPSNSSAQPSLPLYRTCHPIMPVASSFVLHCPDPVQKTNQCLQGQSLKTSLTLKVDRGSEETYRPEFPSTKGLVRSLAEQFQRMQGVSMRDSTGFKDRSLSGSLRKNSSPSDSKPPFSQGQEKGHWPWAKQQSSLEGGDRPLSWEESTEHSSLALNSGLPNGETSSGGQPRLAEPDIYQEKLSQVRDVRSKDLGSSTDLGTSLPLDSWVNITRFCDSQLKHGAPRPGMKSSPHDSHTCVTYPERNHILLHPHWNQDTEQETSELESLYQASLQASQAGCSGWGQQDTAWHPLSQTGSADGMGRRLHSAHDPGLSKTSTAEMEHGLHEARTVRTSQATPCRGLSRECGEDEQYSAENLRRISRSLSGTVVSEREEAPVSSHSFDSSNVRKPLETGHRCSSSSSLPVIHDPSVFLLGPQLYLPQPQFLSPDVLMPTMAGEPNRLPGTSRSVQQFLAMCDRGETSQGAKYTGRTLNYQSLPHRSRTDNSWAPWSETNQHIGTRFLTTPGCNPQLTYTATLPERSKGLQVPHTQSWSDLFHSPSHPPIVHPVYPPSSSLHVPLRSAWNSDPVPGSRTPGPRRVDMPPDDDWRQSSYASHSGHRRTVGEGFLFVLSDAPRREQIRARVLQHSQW
Chain of USP7 (Q93009 whole entry, looked up): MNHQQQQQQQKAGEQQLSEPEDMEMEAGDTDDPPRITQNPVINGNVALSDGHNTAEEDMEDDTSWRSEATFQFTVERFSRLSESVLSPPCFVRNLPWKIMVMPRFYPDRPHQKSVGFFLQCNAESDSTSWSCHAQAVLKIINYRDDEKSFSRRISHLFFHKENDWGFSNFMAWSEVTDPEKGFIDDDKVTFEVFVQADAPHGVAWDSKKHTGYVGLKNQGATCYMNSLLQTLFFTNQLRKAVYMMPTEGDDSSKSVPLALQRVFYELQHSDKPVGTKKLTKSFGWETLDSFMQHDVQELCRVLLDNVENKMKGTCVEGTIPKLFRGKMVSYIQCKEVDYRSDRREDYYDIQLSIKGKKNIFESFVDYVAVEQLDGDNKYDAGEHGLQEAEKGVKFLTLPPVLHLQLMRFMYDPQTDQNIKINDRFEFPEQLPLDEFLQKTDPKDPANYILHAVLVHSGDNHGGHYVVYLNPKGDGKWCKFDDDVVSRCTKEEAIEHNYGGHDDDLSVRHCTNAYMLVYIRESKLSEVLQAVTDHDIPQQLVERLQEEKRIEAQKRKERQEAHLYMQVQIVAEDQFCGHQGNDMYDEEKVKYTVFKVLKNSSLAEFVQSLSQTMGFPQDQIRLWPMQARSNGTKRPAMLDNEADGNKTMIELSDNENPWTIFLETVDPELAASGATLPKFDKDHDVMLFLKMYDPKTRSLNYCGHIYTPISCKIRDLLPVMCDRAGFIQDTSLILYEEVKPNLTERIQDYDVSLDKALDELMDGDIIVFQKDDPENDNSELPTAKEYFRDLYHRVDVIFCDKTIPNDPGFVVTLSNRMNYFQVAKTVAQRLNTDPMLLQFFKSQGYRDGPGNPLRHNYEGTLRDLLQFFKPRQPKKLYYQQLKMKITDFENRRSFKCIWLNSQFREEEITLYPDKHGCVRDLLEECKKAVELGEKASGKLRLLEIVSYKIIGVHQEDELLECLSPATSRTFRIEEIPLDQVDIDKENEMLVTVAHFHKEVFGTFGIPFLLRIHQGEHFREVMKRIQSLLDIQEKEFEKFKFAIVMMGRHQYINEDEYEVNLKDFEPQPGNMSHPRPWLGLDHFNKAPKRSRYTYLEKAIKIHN
Chain of USP46 (P62068 whole entry): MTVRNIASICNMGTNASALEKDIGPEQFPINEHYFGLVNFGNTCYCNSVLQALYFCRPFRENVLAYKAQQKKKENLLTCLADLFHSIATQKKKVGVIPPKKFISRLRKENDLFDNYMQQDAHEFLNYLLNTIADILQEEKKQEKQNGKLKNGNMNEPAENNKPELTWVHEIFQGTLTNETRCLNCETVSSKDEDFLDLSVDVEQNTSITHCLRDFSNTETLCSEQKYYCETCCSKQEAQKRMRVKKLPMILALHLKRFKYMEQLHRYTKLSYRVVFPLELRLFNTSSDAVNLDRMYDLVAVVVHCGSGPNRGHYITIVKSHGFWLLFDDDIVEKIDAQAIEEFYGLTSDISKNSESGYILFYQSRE

Cc1c(NC(=O)CCl)c(=O)n(-c2ccccc2)n1C
inactive: USP42 0.238 | USP46 0.0574 | USP47 -0.882 | USP48 -0.0273 | USP5 -0.287 | USP54 0.0174 | USP7 -0.431 | USP8 0.0124
